The campaign covered roughly 290,000 compounds. About 370 (0.13%) were called active. Shown is part of a subset that was picked to be rich in actives. Measured potencies and affinities stand elsewhere. Values without a mark were called inactive.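 Rule for the calls: active = spots per cell inhibited over 60%, with over 100 cells counted and total cytoplasm intensity under 500,000; inconclusive = wells with under 100 cells, flagged as likely toxic; inactive = the rest.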
Molecular target: G-protein coupled receptor 55 (Homo sapiens) (UniProt Q9Y2T6)
Sequence (Q9Y2T6 whole entry, looked up): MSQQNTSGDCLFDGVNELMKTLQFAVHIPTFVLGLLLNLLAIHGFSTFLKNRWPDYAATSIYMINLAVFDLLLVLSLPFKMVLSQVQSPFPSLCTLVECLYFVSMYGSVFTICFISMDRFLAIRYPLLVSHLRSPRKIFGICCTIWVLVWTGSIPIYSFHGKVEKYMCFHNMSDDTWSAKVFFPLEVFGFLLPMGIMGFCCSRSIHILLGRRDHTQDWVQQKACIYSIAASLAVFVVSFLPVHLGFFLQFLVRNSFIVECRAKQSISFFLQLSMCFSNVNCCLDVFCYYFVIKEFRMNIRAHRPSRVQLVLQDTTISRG
Experiment: inhibition of LPI-stimulated GPR55 beta-arrestin translocation – imaging, U2OS, beta-arrestin-GFP, LPI agonist, primary screen (AID 2013);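 note: U2OS cells stably carrying GPR55 and arrestin-GFP stimulated by 5 µM LPI near EC80; imaged beta-arrestin-GFP aggregate spots per cell after agonist stimulation; plate controls were LPI-stimulated DMSO wells for no effect and DMSO wells without LPI for full effect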
Conditions: LPI antagonism, at 10 µM, stronger effect = higher value

Row | SMILES | inhibition
1 | O=S(=O)(NC1CCCC1)OCC(Cl)(Cl)Cl | 0.6%
2 | CCOC(=O)C(O)(c1ccc(N(CC)C(=O)COc2ccccc2)cc1)C(F)(F)F (stereo not given) | 7.2%
3 | Cc1nc2c(=O)n(C)c(=O)nc-2n(C)n1 | 23.5%
4 | C/C(=N\Nc1ccccc1)c1c(O)[nH]c(=O)[nH]c1=O | -0.7%
5 | COc1ccccc1-n1c(-c2ccccc2)nc2ccccc2c1=O | -1.7%
6 | CN(Cc1ccccc1)C(=O)CN1CCCC1=O | -7.6%
7 | CCn1nc(-c2ccccc2)nc2c(=O)n(C)c(=O)nc1-2 | 18.7%
8 | O=C(O)c1cccc2c1NC(C(=O)O)C1CC(Sc3ccccc3[N+](=O)[O-])C(Cl)C21 (stereo not given) | 17.5%
9 | CN1CCN(c2nc(N(C)C)oc(=O)c2C#N)CC1 | 2.9%
10 | Cc1cc(C)nc(-n2c(C)nc3cc(Cl)ccc3c2=O)c1 | 14.5%
11 | O=S(=O)(c1ccc(O)cc1)c1ccc(O)cc1 | 11%
12 | Cc1cc(OCC(=O)N[C@@H](Cc2ccccc2)C(=O)O)c2c3c(c(=O)oc2c1)CCC3 | 1.6%
13 | CC1=Nc2ccccc2/C1=C/c1c(O)n(C)c(=O)[nH]c1=O | 1.1%
14 | CC(=O)c1ccc2c(c1)C1C(Cl)C(Sc3ccccc3[N+](=O)[O-])CC1C(C(=O)O)N2 (stereo not given) | 21.4%
15 | CC12CCC3C(CC=C4CC(O)CCC43C)C1C/C(=C\c1ccccc1F)C2=O (stereo not given) | 1.4%
16 | COC(=O)C1=Nc2ccccc2/C1=C\c1c(O)n(-c2ccc(OC)cc2)c(=O)[nH]c1=O | -7.2%
17 | O=C1NC(=O)N(CCc2ccc(F)cc2)C(=O)/C1=C/c1cccs1 | 84.1%
18 | CCOC(=O)c1cc(C(O)(C(=O)OC)C(F)(F)F)c(/N=C/N(C)C)o1 (stereo not given) | 14.3%

Row | SMILES | inhibition
19 | C#C[C@@]1(O)CCC2C3CCC4=C/C(=N/OCC(=O)NC(C(=O)NC(CC(C)C)C(=O)O)C(C)C)CC[C@]4(C)C3CC[C@@]21C (stereo not given in full) | 13.1%
20 | Oc1ccc(C(=C(Cl)Cl)c2ccc(O)cc2)cc1 | 94.8% (active)
21 | O=c1[nH]c(=O)n(-c2ccccc2F)c(O)c1/C=C1\C=Nc2ccccc21 | 21.1%
22 | O=C1NC(=O)N(CCc2ccc(F)cc2)C(=O)/C1=C/c1ccco1 | 95.4% (active)
23 | CCc1cc(=O)oc2cc(OCC(=O)N3C[C@H]4C[C@@H](C3)c3cccc(=O)n3C4)c(Cl)cc12 | -10.3%
24 | CCCc1nc2ccccc2c(=O)n1-c1ccc(OC)cc1 | 12.2%
25 | O=C1NC(=O)N(Cc2ccccc2)C(=O)/C1=C\c1ccco1 | 22.2%
26 | Cc1cccc(-n2c(O)c(/C=C3/C(c4ccccc4)=Nc4ccccc43)c(=O)[nH]c2=O)c1 | 74.4% (active)
27 | Cc1cccc(-n2c(O)c(/C=C/C=Nc3ccccc3)c(=O)[nH]c2=O)c1 | 0.7%
28 | COC(=O)C1=Nc2ccccc2/C1=C\c1c(O)n(-c2ccc(Br)cc2)c(=O)[nH]c1=O | 0.3%
29 | O=c1[nH]c(=O)n(-c2ccccc2)c(O)c1/C=C1/C(c2ccccc2)=Nc2ccccc21 | 68.8% (active)
30 | NNP(=O)(CC(=O)c1ccccc1)c1ccccc1 (stereo not given) | -7%
31 | Cc1ccccc1-n1c(O)c(/C=C2/C(c3ccccc3)=Nc3ccccc32)c(=O)[nH]c1=O | 83% (active)
32 | C=CCOc1ccc(CC2C(=O)N(C)C(=O)N(C)C2=O)cc1 | 11.7%
33 | Cn1ncnc2c(=O)n(C)c(=O)nc1-2 | 79.3% (active)
34 | O=c1[nH]c(=O)n(-c2cccc(F)c2)c(O)c1/C=C1\C=Nc2ccccc21 | 8.8%
35 | Cc1ccc2c(c1Cl)NC(C(=O)O)C1CC(Sc3ccccc3[N+](=O)[O-])C(Cl)C21 (stereo not given) | 70.4% (active)

From PubChem BioAssay AID2013 (Sanford-Burnham Center for Chemical Genomics, 2009)
